Compounds without any hit were thinned out: in the full panel of roughly 83,000, 20% have a hit.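 Assay: single dose, 48 h. Readout: percent growth (0 = no net growth; negative = cell death). Active: <10.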 Values without a mark were called inactive. Activity calls are given as the source filed them.

Results on 16 molecules are retold here after PubChem BioAssay (NCI).

Common to all, as to test: NCI-60 one-dose screen, 48 h (100 = growth as untreated, 0 = no growth, -100 = all killed)
What all share (conditions): 10 µM unless noted

In test [1] the test system is T-47D breast.
The test system of test [2] is BT-549 breast.
The test system of test [3] is MDA-MB-435 melanoma.
In test [4] the test system is SW-620 colon.
Test [5] has as its system MCF7 breast.
In test [6] the test system is HCT-116 colon.
Test [7] deals with HCC-2998 colon.
Test [8] deals with KM12 colon.

Regarding `O=c1[nH]c(-c2ccccc2)nc2sc3cc(O)ccc3c12`, the growth is 93% in test [1]; 82.3% in test [2]; 85.9% in test [3]; 101% in test [4]; 73.8% in test [5]; 92.5% in test [6]. For the same molecule, the growth is 95.9% in test [7] and 87.6% in test [8].
`CC(C)c1ccc(-n2c(=S)[nH]c3sc4cc(O)ccc4c3c2=O)cc1`: the growth in test [1] is 105%; in test [2], 91.4%; in test [3], 100%; in test [4], 96.9%; in test [5], 90.1%; in test [6] it was 98.4%. The values for the growth in test [7] and in test [8] were 103% and 105%, respectively.
With `CC(O)(c1ccccc1)C(c1ccccc1)C1CCCCN1` (stereo not drawn), the growth was 94.2% in test [1]; 35.6% in test [2]; 99.1% in test [3]; 103% in test [4]; 110% in test [5]; 97.3% in test [6]. Further, the growth in test [7] was 107%; in test [8] it was 104%.
Take `Cc1ccc(-c2nc(N3CCCNCC3)c3oc(-c4ccccc4)nc3n2)cc1`: the growth in test [1] is -67.5% (active); in test [2], 81.2%; in test [3], -87.9% (active); in test [4], -73.3% (active); in test [5] it was -74.7% (active); in test [6] it was -79.2% (active). Further, the growth in test [7] was -92.1% (active); in test [8], -81.5% (active).
Consider `COc1ccc(-c2ccc(=O)oc2-c2cc(OC)c(OC)c(OC)c2)cc1O`, for which the growth in test [1] was 67.8%; in test [2], 5.78% (active); in test [3], -37.5% (active); in test [4], 9.8% (active); in test [5], 1.84% (active); in test [6], -67.4% (active). Besides, the growth was -2.78% (active) in test [7] and 1.71% (active) in test [8].
For `CC1=NC2=Nn3c(c4cnn(-c5ccccc5)c4n/c3=N\N)NN2C(c2ccccc2)=C1`, the growth in test [1] was 94.1%; in test [2], 95.4%; in test [3], 92.3%; in test [4], 86.8%; in test [5] it was 87.8%; in test [6], 99.3%. Moreover, the growth was 99.2% in test [7] and 92.9% in test [8].
In the case of `COc1cc2c(c(OC)c1OC)CCC(c1cccc(C(=O)Nc3ccc(C#N)cc3)c1)O2` (stereo not drawn), the growth in test [1] was 3.61% (active); in test [2] it was 27.2%; in test [3], 36.6%; in test [4], 86.7%; in test [5], 32.5%; in test [6], 48.8%. Further, the growth in test [7] is 73.1%; in test [8], 60.6%.
`c1csc(-c2ccc(CNc3c4ccccc4nc4ccccc34)cc2)c1`: the growth in test [1] is 71.9%; in test [2], 33.7%; in test [3], -83.4% (active); in test [4], -72.2% (active); in test [5] it was -63% (active); in test [6], -82.6% (active). Further, the growth in test [7] is -87.2% (active); in test [8], 26.3%.
For `N#CC(C#N)N=Nc1ccc(Br)cc1`, the growth in test [1] was 8.56% (active); in test [2], 49.2%; in test [3], 71.7%; in test [4] it was 18.4%; in test [5], 19.4%; in test [6], 13.4%. The growth was 46% in test [7] and 80.8% in test [8].
Turning to `CCCCCCC12CCC(=O)N1CCc1cncn12` (stereo not drawn), the growth in test [1] was 91.9%; in test [2], 114%; in test [3], 105%; in test [4], 102%; in test [5], 94.8%; in test [6] it was 106%. Also, the growth in test [7] was 108%; in test [8] it was 113%.
Turning to `CS(=O)(=O)c1ccc(-c2cnn3ccc(-c4cccc(S(=O)(=O)C5CC5)c4)nc23)cc1`, the growth in test [1] is -6.07% (active); in test [2], 53.4%; in test [3] it was 59.1%; in test [4] it was 74.2%; in test [5] it was 18%; in test [6], 55.5%. Moreover, the growth was 75.4% in test [7] and 62% in test [8].
Consider `CCOC(=O)c1csc(NC(=O)COc2ccc(/C=C3\Oc4ccccc4C3=O)cc2)n1`, for which the growth in test [1] is 97.5%; in test [2], 88.3%; in test [3], 58.6%; in test [4] it was 105%; in test [5], 69%; in test [6] it was 82.5%. In addition, the growth is 106% in test [7] and 88.7% in test [8].
As to `C=CC[Se]C(=O)Cc1c(C)n(C(=O)c2ccc(Cl)cc2)c2ccc(OC)cc12`, the growth in test [1] was -24.3% (active); in test [2], 0.594% (active); in test [3], 8.15% (active); in test [4] it was 5.69% (active); in test [5], -4.29% (active); in test [6], 5.41% (active). The growth in test [7] was 4.27% (active); in test [8] it was -27.9% (active).
Take `COC(=O)C1Cc2ccccc2CN1C(=O)c1ccc2c(c1)Cc1ccccc1-2` (stereo not drawn): the growth was 15.8% [50 µM] in test [1]; 28.3% [50 µM] in test [2]; 24.9% [50 µM] in test [3]; 51.2% [50 µM] in test [4]; 16.7% [50 µM] in test [5]; 30.2% [50 µM] in test [6]. The results for the growth in test [7] and in test [8] were 67.7% [50 µM] and 34.2% [50 µM], respectively.
Consider `CCCOC(=O)Nc1nc2ccc(SCC(C)C)cc2s1`, for which the growth in test [1] is 37.8%; in test [2], 52.3%; in test [3], -7.7% (active); in test [4], 33.8%; in test [5], 19.7%; in test [6], 34.6%. The growth in test [7] is 77.1%; in test [8] it was 38.8%.
Consider `CCC1=C[C@@H]2C[C@]3(C(=O)OC)c4[nH]c5ccccc5c4CC[N@+](CC(=O)Nc4cc5c(cc4OC)N(C)[C@H]4[C@@](O)(C(=O)OC)[C@H](OC(C)=O)[C@]6(CC)C=CCN7CC[C@]54[C@@H]76)(C2)[C@H]13`, for which the growth in test [1] was 105%; in test [2], 111%; in test [3], 105%; in test [4], 100%; in test [5], 103%; in test [6] it was 102%. The values for the growth in test [7] and in test [8] were 110% and 104%, respectively.
